Measurements from PubChem BioAssay (Tox21).
Inconclusive results are not listed. Calls of active or inactive are those of the source. Unless noted, the call rests on the fitted dose curve.

Columns and labels:
[1] = Nuclear factor erythroid 2-related factor 2/antioxidant responsive element (Nrf2/ARE) small molecule agonists: qHTS cell viability counter screen in human keratinocytes (AID 1919968; active means well fitted curve in the direction sought with a large enough effect in the repeat runs; an effect the other way counts as inactive or inconclusive; further: nearly all actives have a fitted effect of over 55% in size)
Summary of the method: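 CellTiter-Fluor fluorescence, read 1 h after reagent, gave viability in the same wells as the ARE-luciferase assay. KeratinoSens cells (1,500/well) had 23 h compound exposure at 37 C/5% CO2 following 5 h plating.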

[2] = Nuclear factor erythroid 2-related factor 2/antioxidant responsive element (Nrf2/ARE) small molecule agonists: luciferase reporter gene qHTS assay in human keratinocytes (AID 1919969); further: nearly all actives have a fitted effect of over 35% in size
[3] = biological target: Gonadotropin-releasing hormone receptor (Homo sapiens) (UniProt P30968); experiment: Human gonadotropin-releasing hormone receptor (GnRHR) small molecule agonists, calcium flux assay in GnRHR-HEK293 cells (AID 1920063); further: nearly all actives have a fitted effect of over 35% in size
Chain of Gonadotropin-releasing hormone receptor (Homo sapiens) (P30968 whole entry, looked up): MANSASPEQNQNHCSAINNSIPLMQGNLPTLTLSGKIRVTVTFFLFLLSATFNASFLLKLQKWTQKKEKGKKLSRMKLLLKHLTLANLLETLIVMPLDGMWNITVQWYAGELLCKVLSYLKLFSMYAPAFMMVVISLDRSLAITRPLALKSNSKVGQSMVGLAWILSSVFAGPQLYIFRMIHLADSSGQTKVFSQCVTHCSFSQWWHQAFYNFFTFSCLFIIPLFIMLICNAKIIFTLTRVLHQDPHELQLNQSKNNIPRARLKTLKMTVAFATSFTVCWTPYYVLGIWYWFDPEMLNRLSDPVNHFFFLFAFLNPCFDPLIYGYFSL
Summary of the method: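 Agonist mode: compounds at 15 concentrations, in triplicate, went onto calcium dye-loaded GnRHR-HEK293 cells. Intracellular calcium was then followed as 480/540 nm fluorescence at 1 s intervals over 3 min.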

[4] = biological target: KiSS-1 receptor (Homo sapiens) (UniProt Q969F8); experiment: Human kisspeptin (KISS1R) small molecule agonists, calcium flux assay in KISS1R-HEK293 cells (AID 1920064; active means well fitted curve in the direction sought with a large enough effect in the repeat runs; an effect the other way counts as inactive or inconclusive)
Chain of KiSS-1 receptor (Homo sapiens) (Q969F8 whole entry, looked up): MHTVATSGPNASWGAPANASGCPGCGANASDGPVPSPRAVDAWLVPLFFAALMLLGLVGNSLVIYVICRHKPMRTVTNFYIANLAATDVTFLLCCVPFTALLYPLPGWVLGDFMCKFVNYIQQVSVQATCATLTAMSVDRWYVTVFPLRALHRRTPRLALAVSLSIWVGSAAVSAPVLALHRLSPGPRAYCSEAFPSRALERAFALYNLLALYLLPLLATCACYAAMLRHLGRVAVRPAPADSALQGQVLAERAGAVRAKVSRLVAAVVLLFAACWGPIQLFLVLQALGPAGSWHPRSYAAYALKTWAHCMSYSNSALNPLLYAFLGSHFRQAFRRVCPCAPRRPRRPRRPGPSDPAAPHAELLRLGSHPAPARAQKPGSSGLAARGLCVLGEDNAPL
Summary of the method: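 Agonist mode: intracellular calcium rise tracked at 1 s intervals over 3 min (480/540 nm) immediately after compound addition to dye-loaded KISS1R-HEK293 stable cells. Each compound tested at 15 concentrations in triplicate.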

[5] = G protein-coupled receptor (GPCR) small molecule agonists, calcium flux assay: HEK293 wild type cell line counter screen (AID 1920065)
Summary of the method: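 Calcium flux counter screen: compound added in agonist mode at 15 concentrations in triplicate to dye-loaded parental HEK293 cells. Fluorescence (480/540) read kinetically for 3 min; ATP served as positive control.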

[6] = p53 small molecule agonists, cell-based qHTS assay with human liver microsomes (AID 1963577);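 further: p53 response element beta-lactamase reporter cells with liver microsomes plus NADPH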
Summary of the method: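 p53RE-bla cells; 5 h settle, 37 C/5% CO2; cpd + HLM 0.5 mg/mL + NADPH 0.5 mg/mL (final); 16 h 37 C; LiveBLAzer 2 h RT dark; fluorescence readout.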

[7] = p53 small molecule agonists, cell-based qHTS assay with rat liver microsomes (AID 1963578)
Summary of the method: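 Rat liver microsome activation: microsomes 0.5 mg/mL, NADPH 0.5 mg/mL final; p53RE-bla cells, 16 h 37 C; LiveBLAzer readout, 2 h RT dark.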

[8] = p53 small molecule agonists, cell-based qHTS assay with human liver microsomes: qHTS cell viability counter screen (AID 1963579); further: nearly all actives have a fitted effect of over 45% in size
Summary of the method: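 Luminescent CellTiter-Glo read-out, 30 min at room temperature, gauged cytotoxicity in p53RE-bla cells exposed 16 h at 37 C to DMSO-dissolved compounds with metabolic activation by human liver microsomes and NADPH, each 0.5 mg/mL final.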

[9] = p53 small molecule agonists, cell-based qHTS assay with rat liver microsomes: qHTS cell viability counter screen (AID 1963580); further: nearly all actives have a fitted effect of over 45% in size
Summary of the method: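 Cytotoxicity counter screen: intracellular ATP measured by CellTiter-Glo luminescence in the same wells as the beta-lactamase reporter read, on HCT-116 p53RE-bla cells exposed 16 h at 37 C to compounds with rat liver microsomes and NADPH, each 0.5 mg/mL final.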

[10] = p53 small molecule agonists, cell-based qHTS assay: qHTS cell viability counter screen (AID 1963581); further: nearly all actives have a fitted effect of over 45% in size; further: potency means the concentration at half of the fitted maximal effect
Summary of the method: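 Counter screen read by CellTiter-Glo luminescence (ATP content, 30 min at room temperature), run in the same wells as the beta-lactamase reporter read. HCT-116 p53RE-bla cells saw compounds for 16 h at 37 C.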

[11] = p53 small molecule agonists, cell-based qHTS assay (AID 1963582; active means well fitted activation curve with a large enough effect in the signal ratio in the repeat runs, not every such curve was filed as active; the % refers to the signal ratio)
Summary of the method: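 Read-out is beta-lactamase FRET fluorescence after 2 h at room temperature with LiveBLAzer B/G substrate. p53 response element-bla cells were treated 16 h at 37 C with compounds in DMSO, added 5 h after seeding.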

[12] = biological target: Muscarinic acetylcholine receptor M1 (Homo sapiens) (UniProt P11229); experiment: Cholinergic receptor muscarinic 1 (CHRM1) small molecule antagonists, cell-based qHTS assay (AID 1963588); further: nearly all actives have a fitted effect of over 40% in size; further: potency means the concentration at half of the fitted maximal effect
Chain of Muscarinic acetylcholine receptor M1 (Homo sapiens) (P11229 whole entry, looked up): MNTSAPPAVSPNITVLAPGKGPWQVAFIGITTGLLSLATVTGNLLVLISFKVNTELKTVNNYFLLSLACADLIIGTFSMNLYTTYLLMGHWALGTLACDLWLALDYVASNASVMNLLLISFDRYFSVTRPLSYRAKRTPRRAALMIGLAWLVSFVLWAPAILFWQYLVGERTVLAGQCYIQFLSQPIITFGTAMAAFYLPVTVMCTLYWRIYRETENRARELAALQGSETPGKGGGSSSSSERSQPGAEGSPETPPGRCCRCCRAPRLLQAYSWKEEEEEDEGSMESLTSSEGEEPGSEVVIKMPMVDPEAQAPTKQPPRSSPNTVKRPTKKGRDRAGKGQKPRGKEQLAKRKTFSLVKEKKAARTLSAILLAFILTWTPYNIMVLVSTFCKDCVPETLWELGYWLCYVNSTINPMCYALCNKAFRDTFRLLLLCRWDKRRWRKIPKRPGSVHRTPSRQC
Summary of the method: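 Compounds were tested at 15 concentrations in three independent runs. Dye-loaded CHRM1-CHO cells were exposed 5 min at room temperature before stimulation by acetylcholine added at 50nM. Intracellular calcium was read kinetically on FDSS for 3 min.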

[13] = cAMP Responsive Elements (CRE) small molecule agonists, cell-based qHTS assay (AID 1963590)
Summary of the method: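 Agonist mode: compound added to CRE-bla HEK 293T cells (2,000/well, 18 h after plating) for 3 h at 37 C/5% CO2. Reporter activity detected via FRET beta-lactamase substrate, 2 h room-temperature loading.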

[14] = cAMP Responsive Elements (CRE) small molecule antagonists, cell-based qHTS assay (AID 1963591; active means well fitted inhibition curve with a large enough effect in the signal ratio in the repeat runs, not every such curve was filed as active; the % refers to the signal ratio)
Summary of the method: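 Antagonist mode: compounds are added alongside the adenylyl cyclase activator NKH477 (0.25 uM final) to CRE-bla HEK293T cells for 3 h. LiveBLAzer FRET substrate, 2 h at room temperature, reports bla expression.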

[15] = biological target: Beta-2 adrenergic receptor (Homo sapiens) (UniProt P07550); experiment: Adrenergic beta2 receptor (ADRB2) small molecule antagonists, cell-based qHTS assay (AID 1963592); further: nearly all actives have a fitted effect of over 50% in size; further: potency means the concentration at half of the fitted maximal effect
Chain of Beta-2 adrenergic receptor (Homo sapiens) (P07550 whole entry, looked up): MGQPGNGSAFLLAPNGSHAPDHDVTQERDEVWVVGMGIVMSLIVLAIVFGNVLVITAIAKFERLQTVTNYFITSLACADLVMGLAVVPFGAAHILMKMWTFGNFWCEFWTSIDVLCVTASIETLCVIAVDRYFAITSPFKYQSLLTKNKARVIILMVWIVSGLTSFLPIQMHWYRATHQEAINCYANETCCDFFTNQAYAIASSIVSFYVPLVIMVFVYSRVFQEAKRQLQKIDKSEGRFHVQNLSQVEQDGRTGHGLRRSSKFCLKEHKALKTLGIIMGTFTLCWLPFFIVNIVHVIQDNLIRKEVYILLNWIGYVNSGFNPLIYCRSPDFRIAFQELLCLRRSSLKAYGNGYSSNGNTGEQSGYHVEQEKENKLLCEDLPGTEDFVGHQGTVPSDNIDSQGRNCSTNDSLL
Summary of the method: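 Assay format: CHO-ADRB2 cells, 18-20hr seeding at 37C/5% CO2, then compound plus 1nM isoproterenol agonist mix for 0.5hr RT. Homogeneous time-resolved fluorescence cAMP detection after 1hr, expressed as 665/615 nm ratio.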

[16] = biological target: D(2) dopamine receptor (Homo sapiens) (UniProt P14416); experiment: Dopamine D2 receptor (DRD2) small molecule agonists, cell-based qHTS assay (AID 1963594); further: nearly all actives have a fitted effect of over 35% in size; further: potency means the concentration at half of the fitted maximal effect
Chain of D(2) dopamine receptor (Homo sapiens) (P14416 whole entry, looked up): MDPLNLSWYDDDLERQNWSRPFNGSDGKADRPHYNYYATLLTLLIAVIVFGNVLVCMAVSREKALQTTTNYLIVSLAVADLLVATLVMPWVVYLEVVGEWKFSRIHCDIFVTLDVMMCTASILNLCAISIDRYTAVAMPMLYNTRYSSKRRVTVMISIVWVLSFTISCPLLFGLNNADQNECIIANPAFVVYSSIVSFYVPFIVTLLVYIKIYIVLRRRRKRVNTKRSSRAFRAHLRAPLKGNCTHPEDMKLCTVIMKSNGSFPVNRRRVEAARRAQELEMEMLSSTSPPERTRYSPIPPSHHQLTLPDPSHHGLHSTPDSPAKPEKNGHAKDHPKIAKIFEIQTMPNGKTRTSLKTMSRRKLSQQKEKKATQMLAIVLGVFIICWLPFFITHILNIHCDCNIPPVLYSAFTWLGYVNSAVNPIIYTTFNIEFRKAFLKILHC
Summary of the method: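 HEK293 cells stably expressing human DRD2, pre-treated with PDE inhibitor Ro20-1724 (0.1 mM final) and compound 10 min at room temperature, then stimulated with NKH477 (200nM […]) for 30 min. cAMP read by HTRF (665/620 nm).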

[17] = biological target: D(2) dopamine receptor (Homo sapiens) (UniProt P14416); experiment: Dopamine D2 receptor (DRD2) small molecule antagonists, cell-based qHTS assay (AID 1963595; active means well fitted inhibition curve with a large enough effect in the signal ratio in the repeat runs, with a control signal flat; the % refers to the signal ratio; further: potency means the concentration at half of the fitted maximal effect)
Summary of the method: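 HTRF cAMP read-out at 665 and 620 nm emission (340 nm excitation). Antagonist mode: compounds were tested against 12 nM quinpirole in DRD2-HEK293 cells, with 200 nM NKH477 raising cAMP and 0.1 mM Ro20-1724 blocking its breakdown.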

[18] = biological target: Muscarinic acetylcholine receptor M1 (Homo sapiens) (UniProt P11229); experiment: Cholinergic receptor muscarinic 1 (CHRM1) small molecule agonists, cell-based qHTS assay (AID 1963589); further: nearly all actives have a fitted effect of over 35% in size
Summary of the method: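 Agonist-mode calcium-flux screen: compounds at 15 concentrations, three independent runs, were pin-transferred onto dye-loaded human CHRM1-CHO cells. Fluorescence was then recorded kinetically every second over minutes.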

Measured: Potency

O=Cc1c(Cl)cccc1Cl
not listed: [18]
inactive: all other assays above

Cc1cc2c(cc1S(N)(=O)=O)S(=O)(=O)CCC2
not listed: [13]
inactive: all other assays above

Cc1ccc(N(CC2=NCCN2)c2cccc(O)c2)cc1
not listed: [12] | [17] | [18]
inactive: all other assays above

CCCNC(C)C(=O)Nc1ccccc1C (centres undefined)
active: [16] 14400 nM
not listed: [12] | [18]
inactive: all other assays above

CC(N)C12CC3CC(CC(C3)C1)C2 (centres undefined)
not listed: [12] | [17] | [18]
inactive: all other assays above

CC(C)[C@H](N)C(=O)OCCOCn1cnc2c(=O)[nH]c(N)nc21
active: [10] 1780 nM
not listed: [12] | [17] | [18]
inactive: all other assays above

C[N+]1(C)[C@@H]2CC(OC(=O)[C@H](CO)c3ccccc3)C[C@H]1[C@@H]1O[C@@H]12 (some centres undefined)
not listed: [12] | [17] | [18]
inactive: all other assays above

CCN(CCCCOC(=O)c1ccc(OC)c(OC)c1)C(C)Cc1ccc(OC)cc1 (centres undefined)
active: [12] 163 nM | [15] 13300 nM
not listed: [14]
inactive: all other assays above

C[C@H]1C[C@H]2[C@@H]3CCC4=CC(=O)C=C[C@]4(C)[C@@]3(F)[C@@H](O)C[C@]2(C)[C@@]1(O)C(=O)COP(=O)(O)O
not listed: [12] | [18]
inactive: all other assays above

CCN(CC)CCc1nc(-c2ccccc2)no1
not listed: [14] | [17]
inactive: all other assays above

CO[C@@]1(NC(=O)CSCC#N)C(=O)N2C(C(=O)O)=C(CSc3nnnn3C)CS[C@@H]21
not listed: [12] | [17] | [18]
inactive: all other assays above

CCN(CC)CCNC(=O)c1cc(Cl)c(N)cc1OC
active: [17] 1680 nM
not listed: [12] | [18]
inactive: all other assays above

CC[C@H]1OC(=O)[C@H](C)[C@@H](O[C@H]2C[C@@](C)(OC)[C@@H](O)[C@H](C)O2)[C@H](C)[C@@H](O[C@@H]2O[C@H](C)C[C@H](N(C)C)[C@H]2O)[C@](C)(OC)C[C@@H](C)C(=O)[C@H](C)[C@@H](O)[C@]1(C)O
not listed: [12] | [18]
inactive: all other assays above

CC1(C)S[C@@H]2[C@H](N=CN3CCCCCC3)C(=O)N2[C@H]1C(=O)O
inactive: all assays above
